This note sets out measurements from PubChem BioAssay AID2284159 (EPA ToxCast).

SMILES strings stand for the structures. Active and inactive are the calls of the source. How the source made its calls: active means hit-call score of the fitted dose curve at least 0.9, where 1 is the maximum; inactive means score below 0.9.

Usually AC50 stands for the concentration at which the activity in the assay is half-maximal.

Chain of human Dopamine Receptor D2L, DRD2 (gene 1813) (P14416 whole entry, looked up): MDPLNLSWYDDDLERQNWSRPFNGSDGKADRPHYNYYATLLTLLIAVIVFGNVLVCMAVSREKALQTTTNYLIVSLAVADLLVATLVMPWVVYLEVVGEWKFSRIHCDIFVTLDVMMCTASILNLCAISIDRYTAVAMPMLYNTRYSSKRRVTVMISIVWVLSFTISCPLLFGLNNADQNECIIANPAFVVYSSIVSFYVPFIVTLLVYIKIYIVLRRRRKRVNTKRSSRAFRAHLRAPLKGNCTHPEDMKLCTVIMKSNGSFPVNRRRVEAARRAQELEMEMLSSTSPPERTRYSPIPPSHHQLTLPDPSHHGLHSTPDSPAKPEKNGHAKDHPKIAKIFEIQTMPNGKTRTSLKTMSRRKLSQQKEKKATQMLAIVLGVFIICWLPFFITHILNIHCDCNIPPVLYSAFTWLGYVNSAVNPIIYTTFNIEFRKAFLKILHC

This assay addresses human Dopamine Receptor D2L, DRD2 (gene 1813) (UniProt P14416). Nature of the assay: ERF_FR_GPCR_hDRD2: Eurofins (ERF) G Protein-Coupled Receptor (GPCR) Radioligand Binding LeadHunter Assay for human Dopamine Receptor D2L Antagonism. As for the experimental part: ERF_FR_GPCR_hDRD2 is a biochemical, single-readout assay that uses extracted gene-proteins in a cell-free assay. Measurements were taken 1 hour after chemical dosing in a 96-well plate. See D2L Human Dopamine GPCR Binding (Antagonist Radioligand) Assay, Cerep.ERF_FR_GPCR_hDRD2 is an assay component calculated from the ERF_FR_GPCR_hDRD2 assay. It is designed to measure radioligand binding using a type of binding reporter as detected by scintillation counting with radiometry technology.Data from the assay component ERF_FR_GPCR_hDRD2 was analyzed at the assay endpoint, ERF_FR_GPCR_hDRD2, in the positive analysis fitting direction relative to DMSO as the negative control and baseline of activity. Using a type of binding reporter, loss-of-signal activity can be used to understand changes in binding as they relate to gene DRD2. To generalize the intended target to other relatable targets, this assay endpoint is annotated to the gpcr intended target family, where the subfamily is dopamine.
Human cells are incubated for 60 minutes at room temprature with [3H]methyl-spiperone ligand (0.3 nM) and Butaclamol as control inhibitor.Test Sample Requirements: Minimum for 1) Screen: 60 ul of 10 mM stock -OR- 1 mg (pre-weighed) for 10 uM final testing. 2) Dose Response: 90 ul of 10 mM stock -OR- 1 mg (pre-weighed) for a top concentration at 10 uM.
Consider `O=C(/C=C/c1ccc(O)cc1)CC(=O)/C=C/c1ccc(O)cc1`, for which the AC50 is 1550 nM (active).
